Compound activity from PubChem BioAssay.
Pf growth 48h – inhibits P. falciparum growth in the first generation, 48 h; P. falciparum luciferase growth in erythrocytes, 48 h; Potency, µM (highest dose often 28.7 µM), for inactives: at the highest dose activity change, negative = inhibition, usual class: inhibitors; hit rate 5.9% among 310,000
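First compound was added to culture medium, then infected red cells at 0.1% parasitemia and 2% hematocrit (final). After incubation at 37 C under 5% CO2, luciferase detection reagent was dispensed and light output recorded.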
AMA1-RON2 inh – AMA1-RON2 (P. falciparum) interaction inhibition | AlphaScreen AMA1-biotinylated RON2 peptide binding | Potency, µM (doses to about 58.2 µM), for inactives: top-dose activity change, negative = inhibition, usual class: inhibitors | hit rate 0.2% among 360,000 | AID 720542;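 also: 0% = vehicle wells and -100% = peptide control; nearly all actives have a fitted effect of over 45% in size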
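AMA1 (3D7) with his tag at 25 nM final met compounds first, then biotinylated RON2 peptide at 25 nM; detection used donor plus acceptor beads, 10 µg/mL apiece, read by AlphaScreen after 30 min at room temperature.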
HCV inhibitor – HCV inhibition | Huh7.5.1 HCVcc-Cre infection, luciferase reporter, 44 h | Potency, µM (titrated, usually from 41.8 µM), without a hit: at the highest dose activity change, negative = inhibition, actives largely listed as inhibitors | hit rate 3.4% among 340,000 | AID 651820
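Seed cells (1,000/well) for 4 h; treat with compound and infect with HCVcc-Cre, moi about 0.5. Incubate 44 h, then detect luciferase activity.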
Pf growth 96h – inhibits malaria parasite growth, 96 h | hit rate 6.9% among 320,000 | P. falciparum luciferase reporter growth, 96 h | AID 504834 | Potency, µM (highest dose often 28.7 µM), for the others: at the top dose activity change, negative = inhibition, usual class: inhibitors
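P. falciparum expressing integrated firefly luciferase grown in erythrocytes (2% hematocrit, 0.05% parasitemia final) with compounds for 96 hours at 37 C, 5% CO2. Growth inhibition read as loss of luminescence after adding luciferase detection reagent.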
* marks the source's active call; other numbers are inactive results; [ ] = dose if it differs, or a comment. Hits are enriched below; roughly 11% of the tested compounds scored in any of these assays. Calls follow the shape of the dose curve; as a rule, active = well fitted curve in the direction sought with a large enough effect; inconclusive = small, poorly fitted or top-dose-only effect, or another doubt; inactive = no such curve, though single readings can be large; an effect the other way counts as inactive or inconclusive. Unless noted, % is scaled to controls: 0 for no effect and ±100 for the full control effect; potency is read from the fitted curve at half-maximal effect.

`CN(C)C(CNC(=S)Nc1ccc(F)cc1)c1cccnc1` (stereo unspecified) gave Pf growth 48h 23%, AMA1-RON2 inh -3%, HCV inhibitor 10% and Pf growth 96h 50%.
For CCOC(=O)c1[nH]c(C)c(C(=O)NC2CCCC2)c1C the results were AMA1-RON2 inh -7%, HCV inhibitor 4% and Pf growth 96h -4%.
`Cc1ccc(-n2[nH]c(C)c(/C=N/c3ccccn3)c2=O)cc1` gave Pf growth 48h -5%, AMA1-RON2 inh 3%, HCV inhibitor 15% and Pf growth 96h 21%.
`Cc1ccc(S(=O)(=O)N2CCNC(=O)CC2)cc1` gave Pf growth 48h 9%, AMA1-RON2 inh 3%, HCV inhibitor 23% and Pf growth 96h inconclusive.
`CCC(=O)N1CCN(c2ccc(NC(=O)COc3ccccc3[N+](=O)[O-])cc2)CC1` gave Pf growth 48h inconclusive, AMA1-RON2 inh 1%, HCV inhibitor 11µM* and Pf growth 96h 26%.
`CCNc1nc(NCC)nc(N/N=C/c2ccc(Br)cc2)n1` gave Pf growth 48h inconclusive, AMA1-RON2 inh 37%, HCV inhibitor 11µM* and Pf growth 96h inconclusive.
`CSCCC(C(=O)Nc1c(C)cccc1C)n1c(-c2cc(C)cs2)nc2ccccc21` (stereo unspecified) gave AMA1-RON2 inh 6%.
Screening O=C(Cn1nnc(-c2cccs2)n1)NCc1ccccc1 returned Pf growth 48h 1%, AMA1-RON2 inh -9%, HCV inhibitor 29% and Pf growth 96h 5%.
CC(C)(C)c1ccc(C(=O)NC(=O)COC(=O)c2ccc(Br)o2)cc1 was read as AMA1-RON2 inh 2% and HCV inhibitor 31%.
Screening Cc1ccc2c(c1)c1ccc3c(c1n2C)C(=O)C=CC3=O returned Pf growth 48h inconclusive, AMA1-RON2 inh -26%, HCV inhibitor 11µM* and Pf growth 96h inconclusive.
`O=C(CNCc1ccccn1)N1CCc2ccccc2C1` gave Pf growth 48h inconclusive, AMA1-RON2 inh -8%, HCV inhibitor -3% and Pf growth 96h inconclusive.
For O=C1C(Cl)=C(NCCc2ccccc2)C(=O)c2ccccc21 the results were AMA1-RON2 inh 13µM* and HCV inhibitor inconclusive.
`COc1ccc(-c2cn(-c3ccc(C)cc3C)c(=O)[nH]2)cc1OC` gave Pf growth 48h 10%, AMA1-RON2 inh 14%, HCV inhibitor 11µM* and Pf growth 96h inconclusive.
Screening CC(CC(=O)Nc1cccc(S(=O)(=O)N2CCCCC2)c1)c1ccccc1 (stereo unspecified) returned Pf growth 48h inconclusive, AMA1-RON2 inh -6%, HCV inhibitor inconclusive and Pf growth 96h inconclusive.
For O=C(COc1coc(CN2CCN(c3ccccc3)CC2)cc1=O)Nc1ccccc1 the results were Pf growth 48h inconclusive, AMA1-RON2 inh 11%, HCV inhibitor 1% and Pf growth 96h inconclusive.
`CC(C)Cc1nnc(NC(=O)CCC(=O)N2CCN(Cc3ccc(Cl)cc3)CC2)s1` gave Pf growth 48h inconclusive, AMA1-RON2 inh -3%, HCV inhibitor inconclusive and Pf growth 96h 12%.
Screening Cc1cccc(-c2nc3c(c(SCC(N)=O)n2)CCCC3)c1 returned Pf growth 48h -12%, AMA1-RON2 inh 3%, HCV inhibitor 4% and Pf growth 96h 20%.
For COc1ccccc1CN1CCN(C(CC(C)C)c2nnnn2Cc2cccs2)CC1 (stereo unspecified) the results were Pf growth 48h 13µM*, AMA1-RON2 inh 0%, HCV inhibitor inconclusive and Pf growth 96h 58%.
O=c1c2c(-c3cccs3)csc2ncn1-c1ccc(Br)cc1 was read as Pf growth 48h inconclusive, AMA1-RON2 inh 30%, HCV inhibitor inconclusive and Pf growth 96h inconclusive.
`C[C@@H]1NS(=O)(=O)[C@H]2C[C@@H]3C=C[C@]2(O3)[C@H]1OC(=O)c1ccccc1Br` gave Pf growth 48h inconclusive, AMA1-RON2 inh 1%, HCV inhibitor 0% and Pf growth 96h -9%.
`O=C(c1sc(N2CCOCC2)nc1-c1ccccc1)N1CCCCC1` gave Pf growth 48h -10%, AMA1-RON2 inh -10%[11.6 µM], HCV inhibitor 12% and Pf growth 96h -6%.
`COc1cccc(-c2c(C(=O)N/N=C(\C)c3ccc(Cl)s3)nnn2-c2nonc2N)c1` gave Pf growth 48h inconclusive, AMA1-RON2 inh 52%, HCV inhibitor -4% and Pf growth 96h inconclusive.
Screening CCOC(=O)c1c(C)nc(-c2ccccc2)nc1N returned Pf growth 48h 185%, AMA1-RON2 inh 30%, HCV inhibitor inconclusive and Pf growth 96h 10µM*.
For COc1ccc(CCN2C(=O)NC(NS(=O)(=O)c3ccccc3)(C(F)(F)F)C2=O)cc1OC (stereo unspecified) the results were Pf growth 48h -7%, AMA1-RON2 inh 12%, HCV inhibitor 15% and Pf growth 96h inconclusive.
For COc1cc(C(=O)Nc2ccc(NC(=O)c3ccccc3Cl)nc2)cc(OC)c1OC the results were Pf growth 48h 9.3µM*, AMA1-RON2 inh -8%, HCV inhibitor inconclusive and Pf growth 96h 147%.
Cc1cc(NC(=O)c2cc(-c3ccccn3)nc3c(Cl)cccc23)no1 was read as Pf growth 48h -4%, AMA1-RON2 inh -7%, HCV inhibitor 7% and Pf growth 96h 2.1µM*.
For Cc1cc(Br)ccc1NC(=O)CN(C)C(=O)C1CCN(C(=O)c2ccc(Cl)cc2)CC1 the results were AMA1-RON2 inh 80% and HCV inhibitor 4%.
Cn1c(CNC(=O)C2CCCCC2)cc2ccccc21 was read as Pf growth 48h 3%, AMA1-RON2 inh 0%, HCV inhibitor 4% and Pf growth 96h 7%.
For CCc1ccc(C2=NN(CCC(=O)NC3CCCCCC3)C(=O)CC2)cc1 the results were Pf growth 48h inconclusive, AMA1-RON2 inh -3%, HCV inhibitor 11% and Pf growth 96h 10µM*.
Screening Cc1cc(C)c(NC(=S)NC(NC(=O)c2ccccc2)C(Cl)(Cl)Cl)c(C)c1 (stereo unspecified) returned Pf growth 48h 3.3µM*, AMA1-RON2 inh 6%, HCV inhibitor -32% and Pf growth 96h -8%.
CCN1CC2=C(OC(N)=C(C#N)C2c2ccccc2)/C(=C\c2ccccc2)C1 (stereo unspecified) was read as Pf growth 48h 10µM*, AMA1-RON2 inh -4% and HCV inhibitor inconclusive.
For CC(C(=O)c1ccc(-c2ccccc2)cc1)[n+]1ccccc1 (stereo unspecified) the results were Pf growth 48h 8.3µM*, AMA1-RON2 inh -14%, HCV inhibitor inconclusive and Pf growth 96h 2.3µM*.
CC(C)(C)C1CCc2[nH]c3ccccc3c(=O)c2C1 (stereo unspecified) was read as Pf growth 48h 0.52µM*, AMA1-RON2 inh -2%, HCV inhibitor -4% and Pf growth 96h inconclusive.
COc1ccccc1NC(=O)CN1CCN(C2c3ccccc3-c3ccccc32)CC1 was read as Pf growth 48h 13µM*, AMA1-RON2 inh -18%, HCV inhibitor -5% and Pf growth 96h -19%.
Screening COc1ccc(/C=N/Nc2nnc(C)n2N)cc1OC(C)=O returned AMA1-RON2 inh 1%, HCV inhibitor 16% and Pf growth 96h 25%.
